# FEN1 inh-1: inhibitors of human flap endonuclease 1; Recombinant FEN1 flap cleavage, fluorescence, 15 min; Potency, µM (doses to about 114 µM), without a hit: top-dose activity change, negative = inhibition, actives largely listed as inhibitors; 390,000 tested, 0.35% active; also: % is scaled to controls: 0 for no effect and ±100 for the full control effect; nearly all actives have a fitted effect of over 65% in size
# Target sequence (P39748 whole entry, looked up): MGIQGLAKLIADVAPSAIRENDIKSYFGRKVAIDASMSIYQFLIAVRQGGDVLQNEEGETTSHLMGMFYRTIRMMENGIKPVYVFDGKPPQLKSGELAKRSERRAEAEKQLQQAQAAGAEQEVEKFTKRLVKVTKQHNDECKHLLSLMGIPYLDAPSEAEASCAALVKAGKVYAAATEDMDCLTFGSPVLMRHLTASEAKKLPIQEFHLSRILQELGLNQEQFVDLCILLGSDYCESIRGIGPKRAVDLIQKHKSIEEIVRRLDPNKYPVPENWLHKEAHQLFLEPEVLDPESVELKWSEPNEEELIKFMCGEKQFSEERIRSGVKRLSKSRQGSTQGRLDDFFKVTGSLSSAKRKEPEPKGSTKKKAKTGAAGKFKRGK
#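 Steps: FEN1 (10 nM) dispensed; compound added by pin tool; 15 min at room temperature; substrate added to 50 nM final; reads at 0 min and 15 min; data normalized and fitted (four-parameter Hill).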
# Pin1 inh: inhibitors of human Pin1 | Q13526 | Pin1 FP peptide displacement, HiFluor488, 10 min | Potency, µM (highest dose often 115 µM), without a hit: top-dose activity, negative = inhibition, most hits filed as inhibitors | 390,000 tested, 0.009% active; active = well fitted inhibition curve with a large enough effect in the polarisation, with a control signal flat, not every such curve was filed as active; inconclusive = small, poorly fitted or top-dose-only effect, or effect the other way, or a change in a side signal; inactive = no such curve, though single readings can be large or run the other way; the % refers to the polarisation; also: % is scaled to controls: 0 for no effect and ±100 for the full control effect
# Target sequence (Q13526 whole entry, looked up): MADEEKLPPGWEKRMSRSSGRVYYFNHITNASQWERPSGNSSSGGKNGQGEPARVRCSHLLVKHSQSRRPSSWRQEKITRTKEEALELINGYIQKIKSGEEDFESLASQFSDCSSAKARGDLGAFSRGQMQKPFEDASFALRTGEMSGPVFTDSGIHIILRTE
# BCR signal inh: chronic active BCR signaling inhibition; 340,000 tested, 0.05% active; Potency, µM (titrated, usually from 46.1 µM), inactives show top-dose activity change, negative = inhibition, actives largely listed as inhibitors; AID 493014; ABC-DLBCL IkBa-CBG/CBR reporter, luminescence ratio, 4 h; active = well fitted inhibition curve with a large enough effect in the signal ratio, with a control signal flat, not every such curve was filed as active; inconclusive = small, poorly fitted or top-dose-only effect, or effect the other way, or a change in a side signal; the % refers to the signal ratio;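 also: plate controls were basal doxycycline-induced cells for no effect and cells given 10 µM MG132 for full effect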
#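 Concentration-response series (up to 46 uM) were applied to TMD8 dual-reporter cells for 4 h at 37C with doxycycline. Green/red ratio, after filter-overlap correction, defined %Activity; red signal alone was normalised to basal cells and zero luminescence.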
# Apoferritin bind: candidate novel general anesthetic via apoferritin binding. apoferritin/1-aminoanthracene competitive binding, fluorescence. Potency, µM (highest dose often 77.5 µM), inactives show at the highest dose activity change, negative = displacement, hits mostly inhibitors. 350,000 tested, 0.074% active; also: % is scaled to controls: 0 for no effect and ±100 for the full control effect; nearly all actives have a fitted effect of over 20% in size
#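 Steps: apoferritin (10 uM) was premixed with half-saturated 1-AMA in PBS, compounds were pin-transferred, plates stood 10 min at room temperature, fluorescence was read at 380/535 nm, and curves were fitted with a Hill equation.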
# B2AR arrestin: recruits beta-arrestin to the human beta2-adrenergic receptor; 330,000 tested, 0.02% active; AID 492947; P07550; Potency, µM (series often up to 46.1 µM), without a hit: at the top dose activation, most hits filed as activators; beta-arrestin recruitment to beta2AR, cell-based reporter;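 also: 0% = DMSO controls and full agonism = EC100 isoproterenol or metaproterenol; nearly all actives have a fitted effect of over 65% in size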
# PGK inhibitor: blocks T. brucei phosphoglycerate kinase; P07378; PGK/GAPDH coupled, Kinase-Glo luminescence, 60 min; Potency, µM (top dose mostly 57.5 µM), for the others: top-dose activity change, negative = inhibition, actives largely listed as inhibitors; 380,000 tested, 0.043% active; also: % is scaled to controls: 0 for no effect and ±100 for the full control effect; nearly all actives have a fitted effect of over 60% in size
#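 Luminescent ATP detection (Kinase-Glo Plus) follows a 60-minute room-temperature incubation, with wells lacking PGK as controls. Buffer: 100 mM TEA (pH 7.6), 5 mM MgCl2, 0.01% Tween-20. Coupling enzyme GAPDH (100 nM final) supplies unstable 1,3-BPG in-well.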
# FEN1 inh-2: FEN1 inhibition, cherry-pick retest | shares compounds with FEN1 inh-1 | FEN1 flap cleavage, TAMRA/BHQ2 fluorogenic DNA substrate | Potency, µM, actives largely listed as inhibitors | 880 tested, 79% active; also: nearly all actives have a fitted effect of over 60% in size
# * marks the source's active call; other numbers are inactive results; i = inactive; ? = inconclusive; nt = not tested or not shown; [ ] = remark or other dose. Compounds with a hit are over-represented: about 0.45% of the library has one in this group of screens. Unless noted, calls follow the shape of the dose curve; as a rule, active = well fitted curve in the direction sought with a large enough effect; inconclusive = small, poorly fitted or top-dose-only effect, or another doubt; inactive = no such curve, though single readings can be large; an effect the other way counts as inactive or inconclusive. Potency is read from the fitted curve at half-maximal effect.
SMILES,FEN1 inh-1,Pin1 inh,BCR signal inh,Apoferritin bind,B2AR arrestin,PGK inhibitor,FEN1 inh-2
CCN(CC)CCC(=O)Nc1cccc2c1C(=O)c1ccccc1C2=O,15.8µM*,8.5%,?,6.6%,0.3%,-3.0%,6.01*
CN(C)c1cccc(-c2cnc(N3CCC(C(N)=O)CC3)s2)c1,nt,36.5%,nt,nt,nt,nt,nt
c1ccc(CNCc2nnc(-c3cc4ccccc4[nH]3)o2)cc1,nt,-5.3%,nt,nt,nt,nt,nt
CCOc1ccc(Nc2c3ccccc3nc3ccccc23)cc1,44.7µM*,-3.5%,23.9%,0.8%,0.4%,-1.5%,42.6*
N#C/C(=C\c1c(Cl)cccc1Cl)c1nc2ccccc2[nH]1,-15.6%,-4.4%,?,-9.3%,0.5%,-11.3%,nt
O=C(O)c1cc([N+](=O)[O-])ccc1Nc1ccccc1,2.4%,-10.3%,11.7%,-19.5%,0.0%,0.7%,nt
N=C1/C(=C\c2ccc(-c3cccc(Cl)c3)o2)C(=O)N=C2SC=C(c3ccccc3)N12,-1.7%,?,24.7%,-14.7%,0.2%,-7.0%,nt
Cc1ccc(N2NC(=O)/C(=C/c3ccc(-c4ccc(Cl)c(C(=O)O)c4)o3)C2=O)cc1,2.0%,?,?,-6.6%,-0.1%,-15.2%,nt
Nc1nc(C23CC4CC(CC(C4)C2)C3)[nH]c(=O)n1,?,-1.7%,?,-10.2%,0.2%,4.2%,33.8*
C/C(CCc1ccc2c(c1)OCO2)=N\NC(=S)NC(C)C,11.8%,3.5%,?,-18.4%,10.7%,-2.6%,nt
COc1ccccc1/C=c1\sc2nc(-c3ccco3)nn2c1=O,50.1µM*,?,5.0%,-11.4%,-0.1%,?,?
N=C1/C(=C\c2ccc(-c3ccc(C(=O)O)cc3)o2)C(=O)N=C2SC=C(c3ccccc3)N12,50.1µM*,?,?,7.5%,-0.7%,-13.5%,?
O=C(CN1C(=O)S/C(=C/C=C/c2ccccc2)C1=O)Nc1ccc(C(=O)O)cc1,-33.5%,-2.3%,-17.1%,-11.5%,-0.2%,i,nt
Cc1c(C)c2cccnc2c2ncccc12,15.8µM*,0.1%,3.8%,nt,-0.4%,9.9%,42.6*
C1CCC[C@H]2CCCN3CC[C@H](CCCCCC[C@@H]4CCCN5CC[C@H](CC1)OC45)OC23,nt,nt,nt,-0.9%,nt,nt,nt
Cc1nc(S/C(=C/c2ccc(-c3ccc(C(=O)O)cc3)o2)C(=O)O)n[nH]1,?,62.3%,?,24.9%,-0.2%,-8.9%,47.8*
Cc1ccc(S(=O)(=O)CNC(=O)c2ccccc2)cc1,-0.8%,-0.9%,?,1.1%,-0.3%,0.1%,nt
Cc1nn(-c2ccccc2)c(C)c1/C=N/NC(=O)c1cc(-c2ccc(Br)s2)[nH]n1,-3.5%,7.1%,7.2%,-16.3%,-0.2%,-4.1%,nt
COc1ccc(S(=O)(=O)Nc2cc(SCC(=O)O)c(O)c3ccccc23)cc1,?,?,-24.5%,7.7%,-0.2%,-11.4%,67.5*
O=C(Nc1cc(C(=O)Nc2ccccc2C(=O)O)cc(C(=O)Nc2ccccc2C(=O)O)c1)c1ccccc1,25.1µM*,?,10.3%,-19.3%,0.3%,?,33.8*
CCN(C)c1ccc(/C=C/c2ccnc3ccccc23)cc1,-5.2%,nt,nt,nt,nt,nt,nt
CN(C)CCCN1C(=O)c2cccc3cccc(c23)C1=O,?,-0.8%,-2.3%,1.3%,-0.2%,-0.4%,67.5*
CCCCN(C)C1=CC2=CC(=C(C#N)C#N)CCC2CC1 (stereo not given),22.4µM*,?,18.1%,-16.2%,-0.1%,i,75.7*
O=C(Cc1ccccc1[N+](=O)[O-])NCCC1=CCCCC1,2.7%,-4.0%,-0.8%,-13.8%,-0.1%,-6.9%,nt
CCN1/C(=C/c2ccc3cc(C)ccc3[n+]2C)Sc2ccc3sccc3c21,?,11.1%,?,-21.7%,-1.1%,nt,nt
Cc1ccc(C(=O)N/C(=C/c2ccc(-c3ccc([N+](=O)[O-])cc3)o2)C(=O)NCCCN(C)C)cc1,?,?,nt,nt,nt,i,42.6*
CCCCCCCC[n+]1cccc(C(=O)N(CC)CC)c1,-3.1%,1.4%,0.2%,1.3%,-0.2%,nt,nt
O=C1c2cccc3c(Cl)ccc(c23)C(=O)N1O,0.501µM*,-1.9%,-8.1%,-22.4%,0.0%,-3.1%,1.07*
